Measurements as given in PubChem BioAssay.
“And” between values parts separate entries of the source, which are not always exact repeats. Identical values can stand only once. The source holds several records for some structures; these can differ, active in one and inactive in another. The source made the active and inactive calls. Cut-off read from the data, not from the text of the source, unless noted: active = inhibition above about 30%; inactive = the rest.

Tests used:
[1] = biological target: Nuclear receptor coactivator 3 (Homo sapiens) (UniProt Q9Y6Q9); assay: NCOA3 GAL4-fusion reporter inhibition – cell-based, luminescence, quadruplicate, confirmation (AID 588792;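 active = mean inhibition over 43.08%, the solvent-only control mean plus 3 SD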;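 note: 0% = DMSO treated cells and 100% = gossypol at 36 µM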); details: HEK293 GAL4-SRC3 luciferase reporter, at 3.6 µM, stronger effect = higher value
[2] = test system: transactivating tegument protein VP16 (Human herpesvirus 1), Gal4-VP16 luciferase reporter; assay: repression of VP16-driven luciferase reporter – cell-based, luminescence, high throughput, counter-screen for SRC3 inhibitor project (AID 588794); details: mammalian cells, at 3.6 µM, stronger effect = higher value
[3] = biological target: Nuclear receptor coactivator 1 (Homo sapiens) (UniProt Q15788); assay: NCOA1 GAL4-fusion reporter inhibition – cell-based, luminescence, quadruplicate, confirmation (AID 588820;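 active = mean inhibition above 46.68%, the untreated control wells mean plus 3 SD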;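 note: 0% = DMSO wells and 100% = gossypol 36 µM treated wells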); details: HEK293 GAL4-SRC1 luciferase reporter, at 3.6 µM, stronger effect = higher value
[4] = repression of VP16-driven luciferase reporter – cell-based, luminescence, high throughput, counter-screen for SRC1 inhibitor project (AID 588824; in the data active = inhibition above about 25%); details: cell-based VP16 transactivation luciferase luminescence; at 3.6 µM; stronger effect = higher value
[5] = StAR promoter reporter inhibitors, counter-screen for LRH-1 inverse agonist project, cell-based, luminescence, high throughput (AID 651611; in the data active = inhibition above about 28%); details: StAR promoter luciferase reporter counterscreen, at 3.6 µM, stronger effect = higher value
[6] = biological target: Nuclear receptor subfamily 5 group A member 2 (Homo sapiens) (UniProt O00482); assay: NR5A2 activity suppression in reporter cells – cell-based, luminescence, confirmation (AID 651613; in the data active = inhibition above about 42%;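 note: HEK293T cells co-transfected with LRH-1 and StAR promoter luciferase reporter; 0% = vehicle wells and 100% = parental cells lacking receptor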); details: cell-based LRH-1 luciferase reporter, inverse agonism; at 3.6 µM; stronger effect = higher value
[7] = biological target: Steroidogenic factor 1 (Homo sapiens) (UniProt Q13285); assay: inverse agonism at SF1 nuclear receptor – cell-based, luminescence, high throughput, counter-screen for LRH-1 inverse agonist project (AID 651614; in the data active = inhibition above about 44%;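 note: cells cotransfected with StAR promoter reporter and SF1 expression vector; 0% = vehicle on cells with receptor and 100% = vehicle on cells lacking receptor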); details: cell-based SF1 luciferase reporter, at 3.6 µM, stronger effect = higher value
[8] = compounds suppressing VP16-driven luciferase signal – cell-based, luminescence, high throughput, counter-screen for LRH-1 inverse agonist project (AID 651615; in the data active = inhibition above about 33%); details: Gal4-VP16 luciferase reporter cells, at 3.6 µM, stronger effect = higher value

Nuclear receptor coactivator 3 (Homo sapiens), sequence (Q9Y6Q9 whole entry, looked up, the tested form may be a part): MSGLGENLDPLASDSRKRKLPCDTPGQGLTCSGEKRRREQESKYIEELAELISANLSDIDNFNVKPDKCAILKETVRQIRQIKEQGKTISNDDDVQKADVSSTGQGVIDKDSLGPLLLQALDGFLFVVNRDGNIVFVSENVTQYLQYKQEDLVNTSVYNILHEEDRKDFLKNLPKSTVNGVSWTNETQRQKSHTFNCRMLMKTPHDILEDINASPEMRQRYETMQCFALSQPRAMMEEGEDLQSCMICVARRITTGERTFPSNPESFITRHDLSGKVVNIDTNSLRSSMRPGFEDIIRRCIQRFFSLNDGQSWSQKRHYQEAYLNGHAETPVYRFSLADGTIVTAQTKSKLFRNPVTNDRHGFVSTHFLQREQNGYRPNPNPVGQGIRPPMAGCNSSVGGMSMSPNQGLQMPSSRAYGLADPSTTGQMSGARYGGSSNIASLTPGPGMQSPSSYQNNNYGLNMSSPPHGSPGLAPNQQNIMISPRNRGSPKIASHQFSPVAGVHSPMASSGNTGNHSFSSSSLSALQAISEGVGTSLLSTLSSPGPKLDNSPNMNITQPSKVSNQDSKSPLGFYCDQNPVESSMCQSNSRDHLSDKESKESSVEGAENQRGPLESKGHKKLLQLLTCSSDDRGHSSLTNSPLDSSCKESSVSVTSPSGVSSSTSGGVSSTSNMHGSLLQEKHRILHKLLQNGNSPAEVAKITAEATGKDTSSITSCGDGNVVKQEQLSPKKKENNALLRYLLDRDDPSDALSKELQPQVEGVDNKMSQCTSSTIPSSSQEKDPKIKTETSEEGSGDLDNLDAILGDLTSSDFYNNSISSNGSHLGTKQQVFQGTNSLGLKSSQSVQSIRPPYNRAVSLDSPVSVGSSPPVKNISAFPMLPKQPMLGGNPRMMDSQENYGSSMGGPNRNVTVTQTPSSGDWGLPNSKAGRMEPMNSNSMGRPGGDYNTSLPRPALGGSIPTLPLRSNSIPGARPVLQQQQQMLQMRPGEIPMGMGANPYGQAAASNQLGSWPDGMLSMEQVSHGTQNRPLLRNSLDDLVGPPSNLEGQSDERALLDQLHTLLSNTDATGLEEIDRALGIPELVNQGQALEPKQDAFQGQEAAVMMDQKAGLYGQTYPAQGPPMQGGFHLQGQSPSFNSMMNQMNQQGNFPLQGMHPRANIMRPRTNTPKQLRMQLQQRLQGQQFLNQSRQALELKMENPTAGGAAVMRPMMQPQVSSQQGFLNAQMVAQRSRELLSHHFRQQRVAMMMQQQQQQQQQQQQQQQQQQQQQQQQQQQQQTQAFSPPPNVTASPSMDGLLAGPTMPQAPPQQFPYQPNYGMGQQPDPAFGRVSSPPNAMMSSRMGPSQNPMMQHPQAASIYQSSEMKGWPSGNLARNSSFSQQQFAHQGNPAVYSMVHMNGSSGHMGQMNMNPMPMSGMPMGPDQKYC
Steroidogenic factor 1 (Homo sapiens), sequence (Q13285 whole entry, looked up, the tested form may be a part): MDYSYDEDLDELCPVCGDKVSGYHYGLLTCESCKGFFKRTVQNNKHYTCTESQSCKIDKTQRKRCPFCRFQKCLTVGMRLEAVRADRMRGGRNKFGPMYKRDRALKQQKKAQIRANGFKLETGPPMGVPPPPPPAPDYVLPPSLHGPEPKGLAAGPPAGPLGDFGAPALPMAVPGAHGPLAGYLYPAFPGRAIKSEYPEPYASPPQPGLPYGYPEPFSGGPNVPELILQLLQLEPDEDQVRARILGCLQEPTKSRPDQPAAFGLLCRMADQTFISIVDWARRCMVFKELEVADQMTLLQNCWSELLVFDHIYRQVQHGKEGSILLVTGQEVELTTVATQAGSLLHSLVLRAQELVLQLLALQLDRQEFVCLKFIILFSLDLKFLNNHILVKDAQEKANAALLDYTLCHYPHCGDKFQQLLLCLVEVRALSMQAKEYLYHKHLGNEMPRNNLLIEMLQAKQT
Nuclear receptor subfamily 5 group A member 2 (Homo sapiens), sequence (O00482 whole entry, looked up): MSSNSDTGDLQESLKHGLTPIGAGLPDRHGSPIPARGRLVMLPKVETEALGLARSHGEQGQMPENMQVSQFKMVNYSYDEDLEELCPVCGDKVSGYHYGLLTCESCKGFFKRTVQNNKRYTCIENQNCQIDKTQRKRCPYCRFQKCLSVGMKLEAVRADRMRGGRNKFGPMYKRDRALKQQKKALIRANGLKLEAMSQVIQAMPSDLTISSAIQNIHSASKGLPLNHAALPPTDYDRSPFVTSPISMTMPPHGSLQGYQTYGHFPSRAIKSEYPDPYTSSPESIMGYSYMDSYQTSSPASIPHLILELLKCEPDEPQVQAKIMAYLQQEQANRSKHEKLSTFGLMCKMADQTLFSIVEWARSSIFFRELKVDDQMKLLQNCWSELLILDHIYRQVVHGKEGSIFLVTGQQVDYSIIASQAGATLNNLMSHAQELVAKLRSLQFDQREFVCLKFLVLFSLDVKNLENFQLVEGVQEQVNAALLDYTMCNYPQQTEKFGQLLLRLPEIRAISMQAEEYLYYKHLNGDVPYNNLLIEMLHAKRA
Nuclear receptor coactivator 1 (Homo sapiens), sequence (Q15788 whole entry, looked up, the tested form may be a part): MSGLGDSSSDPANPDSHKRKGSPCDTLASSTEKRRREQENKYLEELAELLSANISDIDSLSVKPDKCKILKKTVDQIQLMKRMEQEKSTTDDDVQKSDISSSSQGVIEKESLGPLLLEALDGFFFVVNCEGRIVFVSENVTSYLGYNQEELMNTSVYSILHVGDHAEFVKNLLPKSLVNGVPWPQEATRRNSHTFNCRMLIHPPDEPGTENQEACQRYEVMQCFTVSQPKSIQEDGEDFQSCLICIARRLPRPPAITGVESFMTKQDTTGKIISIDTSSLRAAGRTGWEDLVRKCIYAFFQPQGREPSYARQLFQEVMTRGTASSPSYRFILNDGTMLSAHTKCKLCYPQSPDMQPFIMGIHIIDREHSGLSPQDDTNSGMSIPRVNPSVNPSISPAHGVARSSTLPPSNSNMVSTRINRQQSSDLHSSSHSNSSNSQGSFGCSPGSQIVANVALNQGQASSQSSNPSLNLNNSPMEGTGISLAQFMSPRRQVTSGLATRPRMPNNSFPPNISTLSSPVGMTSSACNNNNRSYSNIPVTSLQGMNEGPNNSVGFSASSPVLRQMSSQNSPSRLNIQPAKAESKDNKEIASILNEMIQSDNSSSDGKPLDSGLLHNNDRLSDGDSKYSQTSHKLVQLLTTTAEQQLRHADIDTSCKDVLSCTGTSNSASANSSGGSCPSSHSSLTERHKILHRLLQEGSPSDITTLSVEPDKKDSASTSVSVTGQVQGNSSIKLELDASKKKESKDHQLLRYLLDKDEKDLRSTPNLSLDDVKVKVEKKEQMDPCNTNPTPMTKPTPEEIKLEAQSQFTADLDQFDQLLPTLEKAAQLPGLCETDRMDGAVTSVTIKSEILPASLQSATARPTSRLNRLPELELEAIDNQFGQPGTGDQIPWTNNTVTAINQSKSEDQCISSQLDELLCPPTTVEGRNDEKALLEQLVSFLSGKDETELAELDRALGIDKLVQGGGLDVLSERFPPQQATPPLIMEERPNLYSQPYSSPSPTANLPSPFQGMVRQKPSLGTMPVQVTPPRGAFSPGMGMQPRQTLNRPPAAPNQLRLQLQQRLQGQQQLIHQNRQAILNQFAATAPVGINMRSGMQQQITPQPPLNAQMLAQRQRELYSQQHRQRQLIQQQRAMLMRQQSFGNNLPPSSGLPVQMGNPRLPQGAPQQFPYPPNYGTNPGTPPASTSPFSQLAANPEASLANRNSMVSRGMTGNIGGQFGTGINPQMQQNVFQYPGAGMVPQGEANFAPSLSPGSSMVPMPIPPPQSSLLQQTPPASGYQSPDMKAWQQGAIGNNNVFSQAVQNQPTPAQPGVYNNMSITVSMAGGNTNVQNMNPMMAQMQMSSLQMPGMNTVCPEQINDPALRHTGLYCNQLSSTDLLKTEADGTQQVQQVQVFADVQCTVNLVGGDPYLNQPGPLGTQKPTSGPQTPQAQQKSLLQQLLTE

Structure (SMILES) | inhibition [1] | inhibition [2] | inhibition [3] | inhibition [4] | inhibition [5] | inhibition [6] | inhibition [7] | inhibition [8]
Cc1cc(/C=c2/sc3nc4ccccc4n3c2=O)c(C)n1-c1ccccn1 | 89.7% (active) | 87.8% (active) | 82.9% (active) | 81.6% (active) | 86.4% (active) | 84.2% (active) | 87.4% (active) | 78.8% (active)
COc1cccc(/C=N/NC(=O)c2ccc(-c3ccccc3)cc2)c1O | 28.9% (inactive) | 39.8% (active) | 37.3% (inactive) | 40.6% (active) | 48.9% (active) | 81% (active) | 36.4% (inactive) | 80.1% (active)
Cc1nc(N)nc(N)c1/C=C/C(C)(C)c1ccc(Cl)cc1 | 70% (active) | 29.5% (active) | 62.2% (active) | 28.5% (active) | 78.5% (active) | 62.7% (active) | 56.5% (active) | 28.6% (inactive)
O=C1NC(=O)C(c2ccc(F)cc2)N1 (stereo not drawn) | 3.02% (inactive) | -3.31% (inactive) | -2.47% (inactive) | -5.94% (inactive) | 11% (inactive) | 8.89% (inactive) | 2.89% (inactive) | 4.11% (inactive)
CN(C)c1ccc(C=c2c3ccccc3n3c2c2c([n+]3C)CCCC2)cc1 | 75.3% (active) | 81.7% (active) | 55.7% (active) | 81.8% (active) | 79% (active) | 110% (active) | 94.3% (active) | 94.7% (active)
COc1ccc2cc3cc(C(=O)Nc4cc(OC)c(OC)c(OC)c4)oc3nc2c1 | 37.1% (inactive) | 33.5% (active) | 9.93% (inactive) | 46.1% (active) | 71% (active) | 55.1% (active) | 74.7% (active) | 56.5% (active)
CCCCCCCCCn1ccc(=N)cc1 | 68.9% (active) | 84.2% (active) | 58.6% (active) | 85.2% (active) | 72.7% (active) | 102% (active) | 91.3% (active) | 85.9% (active)
CC(NNC(=S)N1CCN(c2ccccn2)CC1)c1nccc2ccccc12 (stereo not drawn) | 61.5% (active) | 54.2% (active) | 55.6% (active) | 59.5% (active) | 80.9% (active) | 97.1% (active) | 89.3% (active) | 61% (active)
COC(=O)c1cc(O)cc(OC)c1Oc1cc(C)cc(O)c1C(=O)O | 13.8% (inactive) | 62.9% (active) | 54.2% (active) | 60.2% (active) | 56.5% (active) | 73% (active) | 66.9% (active) | 65.5% (active)
CN(C)c1ccc(C=c2c3ccccc3n3c2cc(-c2ccccc2)[n+]3C)cc1 | 65.7% (active) | 84.2% (active) | 56.7% (active) | 88.2% (active) | 74% (active) | 109% (active) | 94.8% (active) | 93.5% (active)
CCn1cc(/C=C/c2cc[n+](C)cc2)c2ccccc21 | 21.5% (inactive) | 38.4% (active) | 3.02% (inactive) | 47.3% (active) | 40.5% (active) | 65.9% (active) | 66.8% (active) | 57.1% (active)
CN(Cc1cnc2nc(N)nc(N)c2n1)c1ccc(C(=O)NC(CCC(=O)O)C(=O)O)cc1C(F)(F)F (stereo not drawn) | 60.4% (active) | 7.16% (inactive) | 51.9% (active) | 5.94% (inactive) | 79.6% (active) | 56.4% (active) | 49.1% (active) | 21.3% (inactive)
Cc1ccc(NCCN(C)C)c2c(=O)c3cc(O)ccc3sc12 | 40.4% (inactive) | 41.6% (active) | 46.6% (inactive) | 29.6% (active) | 41.3% (active) | 67.3% (active) | 54.6% (active) | 55.7% (active)
N=c1c2c(n(Cc3ccc(F)cc3)c3c1CCC3)CCCC2 | 27.9% (inactive) | 61.5% (active) | 13.6% (inactive) | 48% (active) | 41.4% (active) | 101% (active) | 70.9% (active) | 61.2% (active)
COC(=O)C12OCC34C(CC5C(C)=C(O)C(=O)CC5(C)C3C(O)C1O)OC(=O)C(OC(=O)C=C(C)C)C24 (stereo not drawn) | 97.3% (active) | 96.7% (active) | 95.2% (active) | 96.3% (active) | 96.9% (active) | 110% (active) | 98.5% (active) | 97.6% (active)
COc1ccccc1-n1c(-c2ccccc2)c[n+]2c1CCc1ccccc1-2 | 47.9% (active) and 39.9% (inactive) | 72.8% (active) and 57.1% (active) | 39.1% (inactive) and 29.1% (inactive) | 73.8% (active) and 53.7% (active) | 58.2% (active) and 36.6% (active) | 96.8% (active) and 84.2% (active) | 84.2% (active) and 76% (active) | 83.9% (active) and 70.9% (active)
